Measured values as given in PubChem BioAssay (NCATS).
“And” between values parts separate entries of the source, which are not always exact repeats. Equal values may be shown once. Results filed as inconclusive are left out. The source made the active and inactive calls. Unless noted, calls come from the whole dose curve; as a rule, active = well fitted curve in the direction sought with a large enough effect; inconclusive = small, poorly fitted or top-dose-only effect, or another doubt; inactive = no such curve, though single readings can be large; an effect the other way counts as inactive or inconclusive.

Assays:
[1] = biological target: Alpha-galactosidase A (Homo sapiens) (UniProt P06280); experiment: Counterscreen for Glucocerebrosidase Inhibitors: qHTS Assay for Human alpha-Galactosidase at pH 4.5 (AID 992); note: 0% is about no effect
Method in brief: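 Citrate buffer pH 4.5, Tween-20 0.005%. Enzyme 2 nM, substrate 80 uM, 20 min RT. Stop pH 10. Fluorescence Ex 365/Em 440. AC50 by Hill fit.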

[2] = biological target: alpha-glucosidase (Oryza sativa, rice) (UniProt Q653V4); experiment: Counterscreen for Glucocerebrosidase Inhibitors: qHTS Assay for Rice alpha-Glucosidase at pH 5.0 (AID 997);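 note: 0% = full activity with enzyme and -100% = basal without enzyme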
Method in brief: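 Endpoint fluorogenic assay at pH 5.0: compounds (0.7 nM to 77 uM) titrated against 4 nM rice enzyme and 400 uM 4-MU-alpha-glucoside for 20 min at room temperature; NaOH/glycine stop, read ex 365/em 440 nm, Hill-fitted AC50.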

[3] = biological target: Alpha-galactosidase (Coffea arabica) (UniProt Q42656); experiment: Counterscreen for Glucocerebrosidase Inhibitors: qHTS Assay for Coffee Bean alpha-Galactosidase at pH 5.9 (AID 998);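 note: plate controls were uninhibited enzyme for no effect and no-enzyme basal signal for full effect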
Method in brief: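 Fluorogenic 4-MU substrate hydrolysis, 80 uM substrate and 2 nM coffee bean alpha-galactosidase, pH 5.9 citrate buffer, 20 min at room temperature, then NaOH/glycine stop. Titration 0.7 nM–77 uM, normalized to no-enzyme and enzyme controls, AC50 via Hill equation.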

[4] = Validation of Assay for Modulators of Lamin A Splicing (AID 1459; active = well fitted curve in the direction sought with a large enough effect in the signal ratio; the % refers to the signal ratio;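 note: cells exposed to compound for two days before reading; 0% is about no effect; ratio rise marks activators and ratio drop marks inhibitors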)
Method in brief: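 S3 HeLa stably expressing lamin A-EGFP splicing minigene and DsRed2, 600 cells/well in Opti-MEM with 2% FBS, treated 48 h at 37C; laser-scanning cytometry gives GFP/RFP total intensity ratio; ancitabine positive control, 0.5% DMSO vehicle.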

[5] = qHTS Assay for Lipid Storage Modulators (AID 1519; calls by dose curve; for activity change, negative = inhibition: % is set by controls: 0 for no effect and ±100 for the full control effect); conditions: Drosophila S3 cells, BODIPY lipid droplet/cell ratio, laser cytometry, cells loaded with oleic acid
Method in brief: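 Cells seeded at 5,000 per well were treated with compounds over a concentration series and loaded with oleic acid (400 uM, as added). Lipid droplet fluorescence (488 nm excitation, 500-530 nm channel) was read by laser-scanning cytometry and normalized to 20 uM Triacsin C.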

[6] = biological target: DNA repair nuclease/redox regulator APEX1 (Homo sapiens) (UniProt P27695); experiment: qHTS Validation Assay for Inhibitors of the Human Apurinic/apyrimidinic Endonuclease 1 (APE1) (AID 1705; note: potency is the fitted concentration of half-maximal effect;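 for activity change, negative = inhibition: TAMRA fluorescence gain over two minutes as APE1 cuts a quenched THF abasic duplex; % is set by controls: 0 for no effect and ±100 for the full control effect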)
Method in brief: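 Fluorogenic double-stranded THF abasic-site substrate (5'-TAMRA/3'-BHQ-2), 50 nM final. Enzyme preincubated with compound 15 min at room temperature, then substrate added. Kinetic fluorescence (ex 525/em 598 nm) read three times at 60 s intervals; activity taken as third-minus-first read difference.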

[7] = Counterscreen for APE1 Inhibitors: Fluorescent Dye Displacement Validation Assay (AID 1707);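 note: plate controls were ThO with dsDNA and no compound for no effect and ThO without dsDNA for full effect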
Method in brief: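 Signal: ThO fluorescence (ex 480 nm/em 540 nm) on binding 50 nM dsDNA; displacement by test compound reduces it. Conditions: 250 nM dye, 50 mM Tris-HCl pH7.5, 2 mM MgCl2, 50mM NaCl, 0.01% Tween-20.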

[8] = biological target: Endonuclease 4 (Escherichia coli (strain K12)) (UniProt P0A6C1); experiment: Counterscreen for APE1 Inhibitors: qHTS Validation Assay for Inhibitors of Endonuclease IV (AID 1708); note: % is set by controls: 0 for no effect and ±100 for the full control effect
Method in brief: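 The reaction buffer contained 50 mM Tris-HCl pH 7.5, 50 mM NaCl, 2 mM MgCl2, 1 mM DTT and 0.01% Tween-20. Incision of a 50 nM fluorophore/quencher THF substrate by 2 nM enzyme was measured kinetically.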

[9] = qHTS for differential inhibitors of proliferation of Plasmodium falciparum line 7G8 (AID 1815);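 note: parasite growth measured after three days of incubation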; note: potency is the fitted concentration of half-maximal effect;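 for activity change, negative = inhibition: plate controls were vehicle wells for no effect and reference inhibitor wells for full effect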
[10] = qHTS for differential inhibitors of proliferation of Plasmodium falciparum line GB4 (AID 1816); conditions: Potency: Plasmodium falciparum GB4 proliferation inhibition;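 note: parasite growth measured after 72 h incubation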; note: potency is the fitted concentration of half-maximal effect;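 for activity change, negative = inhibition: 0% = vehicle DMSO and -100% = reference inhibitor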
[11] = qHTS for differential inhibitors of proliferation of Plasmodium falciparum line 3D7 (AID 1876); note: potency is the fitted concentration of half-maximal effect
[12] = Cell Viability - LYMP2-010 (AID 981);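 note: cells exposed to compound for 24 hours at 37 °C; nearly all actives have a fitted effect of over 55% in size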; note: potency is the fitted concentration of half-maximal effect
Method in brief: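 qHTS cytotoxicity, 1536-well: 2500 cells/well, 5 hr settle, 24 hr compound at 37 C, CellTiter-Glo 30 min RT, luminescence read. Decrease in ATP = toxicity; AC50 via standard Hill equation. Positive control tetraoctylammonium bromide.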

[13] = Cell Viability - LYMP2-012 (AID 982);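 note: cellular ATP by luciferase luminescence where a drop means cytotoxicity; cells exposed to compound for one day before reading; nearly all actives have a fitted effect of over 55% in size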; note: potency is the fitted concentration of half-maximal effect
[14] = Cell Viability - LYMP2-014 (AID 983);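 note: plate controls were DMSO only for no effect and 92 µM tetraoctylammonium bromide for full effect; nearly all actives have a fitted effect of over 50% in size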
Method in brief: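 2500 cells/well, 5 hr 37 C; cpd 24 hr 37 C, complete medium; CellTiter-Glo 30 min RT, luminescence; ATP loss = toxicity; AC50 via Hill eqn; tetraoctylammonium bromide positive control.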

[15] = Cell Viability - LYMP2-016 (AID 984);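 note: cells exposed to compound for 24 hours at 37 °C; % is set by controls: 0 for no effect and ±100 for the full control effect; nearly all actives have a fitted effect of over 55% in size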
Method in brief: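 Human lymphoblastoid LYMP2-016 cells, 2500 per well, treated with compounds for 24 h at 37 C. Viability read as intracellular ATP by CellTiter-Glo luminescence after 30 min at room temperature; AC50 from Hill fits of concentration-response.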

[16] = Cell Viability - LYMP2-022 (AID 987); note: nearly all actives have a fitted effect of over 55% in size; note: potency is the fitted concentration of half-maximal effect
Method in brief: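 Luminescent ATP read-out (CellTiter-Glo, 30 min, RT) after 24 hr, 37 C compound exposure of 2500 human lymphoblastoid cells/well in complete medium. Cytotoxicity taken as concentration-dependent ATP loss; AC50 from standard Hill equation.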

[17] = Cell Viability - LYMP2-024 (AID 988); note: nearly all actives have a fitted effect of over 60% in size; note: potency is the fitted concentration of half-maximal effect
Method in brief: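 ATP-based luminescence (CellTiter-Glo, 30 min RT) after 24 h compound exposure at 37 C of 2500 lymphoblastoid cells/well; decrease in ATP taken as cytotoxicity. qHTS concentration-response fitted to standard Hill equation for AC50.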

[18] = Cell Viability - LYMP1-002 - Assay at 24 hr (AID 993); note: % is set by controls: 0 for no effect and ±100 for the full control effect
Method in brief: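 CellTiter-Glo luminescence (intracellular ATP) after 24 h compound exposure, 37 C, in LYMP1-002 human lymphoblastoid cells; decreased ATP taken as cytotoxicity. AC50 from standard Hill fit of concentration-response curves.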

[19] = Cell Viability - LYMP2-018 (AID 985);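 note: plate controls were DMSO only for no effect and tetraoctylammonium bromide at 92 µM for full effect; nearly all actives have a fitted effect of over 50% in size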
Method in brief: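 2500 cells/well; 5 hr 37 C; cmpd 24 hr 37 C, complete medium; CellTiter-Glo 30 min RT; luminescence. Tetraoctylammonium bromide positive control. AC50 via Hill fit.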

[20] = Cell Viability - LYMP2-020 (AID 986)
Method in brief: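 qHTS, 2500 cells/well; 5 hr then 24 hr compound exposure, 37 C; CellTiter-Glo luminescence after 30 min RT; ATP decrease taken as cytotoxicity; AC50 via Hill equation; tetraoctylammonium bromide positive control.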

[21] = measured here: cell count channel max response
[22] = measured here: lipid channel max response

Chain of Alpha-galactosidase (Coffea arabica) (Q42656 whole entry, looked up): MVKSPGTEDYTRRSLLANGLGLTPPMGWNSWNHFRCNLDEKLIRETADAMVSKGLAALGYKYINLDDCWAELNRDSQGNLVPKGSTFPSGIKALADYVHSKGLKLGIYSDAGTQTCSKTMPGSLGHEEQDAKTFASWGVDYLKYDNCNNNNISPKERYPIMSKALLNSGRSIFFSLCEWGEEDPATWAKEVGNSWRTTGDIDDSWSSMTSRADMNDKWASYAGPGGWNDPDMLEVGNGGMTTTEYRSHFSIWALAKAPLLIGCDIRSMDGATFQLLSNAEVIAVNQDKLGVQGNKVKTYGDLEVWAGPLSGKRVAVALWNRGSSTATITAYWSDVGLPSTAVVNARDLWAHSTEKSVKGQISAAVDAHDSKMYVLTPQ
Chain of DNA repair nuclease/redox regulator APEX1 (Homo sapiens) (P27695 whole entry, looked up): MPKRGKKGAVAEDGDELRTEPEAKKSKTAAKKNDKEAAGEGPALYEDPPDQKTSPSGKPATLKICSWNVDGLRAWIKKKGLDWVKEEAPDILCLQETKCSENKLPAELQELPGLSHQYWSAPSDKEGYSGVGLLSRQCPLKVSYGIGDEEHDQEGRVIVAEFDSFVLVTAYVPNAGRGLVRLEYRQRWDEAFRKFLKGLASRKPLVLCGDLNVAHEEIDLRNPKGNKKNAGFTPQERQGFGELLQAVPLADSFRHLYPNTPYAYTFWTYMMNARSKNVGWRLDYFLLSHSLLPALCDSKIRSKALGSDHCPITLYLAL
Chain of Alpha-galactosidase A (Homo sapiens) (P06280 whole entry, looked up): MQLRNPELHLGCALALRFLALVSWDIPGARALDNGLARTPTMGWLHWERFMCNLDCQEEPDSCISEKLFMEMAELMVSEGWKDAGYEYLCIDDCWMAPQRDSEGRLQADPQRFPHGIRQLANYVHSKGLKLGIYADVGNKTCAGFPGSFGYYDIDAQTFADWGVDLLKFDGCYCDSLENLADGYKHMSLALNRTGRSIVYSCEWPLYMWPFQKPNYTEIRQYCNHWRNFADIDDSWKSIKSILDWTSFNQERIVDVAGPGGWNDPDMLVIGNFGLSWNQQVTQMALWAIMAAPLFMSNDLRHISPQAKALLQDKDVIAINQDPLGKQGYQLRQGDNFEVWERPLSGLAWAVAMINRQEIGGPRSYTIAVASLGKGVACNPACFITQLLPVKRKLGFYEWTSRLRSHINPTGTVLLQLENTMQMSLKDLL

O=[N+]([O-])c1cc(O)c(O)c([N+](=O)[O-])c1
inactive: outcome [1] | outcome [2] | outcome [3] | outcome [4] | activity change, negative = inhibition ([5]; at 57.5 µM (top of the series)) 9.72% and 0.381% | Potency [6] | Potency [7] | Potency [8] | Potency [9] | Potency [10] | Potency [11]
26.8% and 29.7%: max response [5, 22]
15.9% and 33.6%: max response [5, 21]

N[C@@H](Cn1oc(=O)[nH]c1=O)C(=O)O
22.6%: max response [5, 21]
inactive: outcome [1] | outcome [2] | outcome [3] | outcome [4] | activity change, negative = inhibition ([5]; at 57.5 µM (top of the series)) 3.82% | Potency [6] | Potency [7] | Potency [8] | Potency [9] | Potency [10] | Potency [11]
26.9%: max response [5, 22]

O=C1C=CC(=O)C=C1
-24.4%: max response [5, 22]
inactive: Potency [14] | Potency [15] | outcome [1] | Potency [18] | outcome [2] | outcome [3] | outcome [4] | activity change, negative = inhibition ([5]; at 57.5 µM (top of the series)) 0.0539% | Potency [7] | Potency [8] | Potency [9] | Potency [10] | Potency [11]
-25.7%: max response [5, 21]
active: Potency [12] 39.8 µM | Potency [13] 39.8 µM | Potency [16] 39.8 µM | Potency [17] 31.6 µM | Potency [6] 14.1 µM

CC(C)CC(NP(=O)(O)O[C@@H]1O[C@@H](C)[C@H](O)[C@@H](O)[C@H]1O)C(=O)NC(Cc1c[nH]c2ccccc12)C(=O)O (stereo not given in full)
inactive: outcome [4] | activity change, negative = inhibition ([5]; at 57.5 µM (top of the series)) 3.22% | Potency [6] | Potency [7] | Potency [8] | Potency [9] | Potency [10] | Potency [11]
29.8%: max response [5, 22]
23.5%: max response [5, 21]

C[N+]1(C)CCN(c2ccccc2)CC1
-21.1%: max response [5, 21]
inactive: outcome [1] | outcome [2] | outcome [3] | outcome [4] | activity change, negative = inhibition ([5]; at 57.5 µM (top of the series)) 1.07% | Potency [6] | Potency [7] | Potency [8] | Potency [9] | Potency [10]
-16.2%: max response [5, 22]

COc1ccc2c(c1OC)C(=O)OC2C1c2cc3c(cc2CCN1C)OCO3 (stereo not given)
66.1%: max response [5, 22]
61%: max response [5, 21]
inactive: Potency [12] | Potency [13] | Potency [14] | Potency [15] | Potency [19] | Potency [20] | Potency [16] | Potency [17] | Potency [18] | outcome [4] | activity change, negative = inhibition ([5]; at 57.5 µM (top of the series)) 1.56% | Potency [6] | Potency [7] | Potency [8] | Potency [9] | Potency [11]

CN1C2CCC1CC(OC(c1ccccc1)c1ccccc1N)C2 (stereo not given)
inactive: outcome [4] | activity change, negative = inhibition ([5]; at 57.5 µM (top of the series)) 0.575% | Potency [6] | Potency [7] | Potency [8]
-2.6%: max response [5, 21]
active: Potency [9] 8.91 µM | Potency [10] 5.62 µM | Potency [11] 11.2 µM
-1.25%: max response [5, 22]

NC(N)=NOCC[C@H](N)C(=O)O
inactive: outcome [1] | outcome [2] | outcome [3] | outcome [4] | activity change, negative = inhibition ([5]; at 25.7 µM (top of the series)) -2.42% | activity change, negative = inhibition ([5]; at 57.5 µM (top of the series)) -0.661% and -1.31% | Potency [6] | Potency [7] | Potency [8] | Potency [9] | Potency [10] | Potency [11]
-2.62% and 0.126% and 38.5%: max response [5, 21]
-6.68% and -0.879% and 37%: max response [5, 22]
